Source: PubChem BioAssay
The list is not random: actives were taken first. Their share in the collection is about 4.1%.
IDE act: human IDE activators in live cells, primary screen, fluorescence polarization, HEK cells, FAbeta-B substrate; FAbeta-B cleavage; 0% vehicle, 100% cell-free pure enzyme wells; AID 493087, 2011; actives 0.073% (n = 340,000); activation, % at 5.96 µM;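 active means activation above the mean of all tested compounds plus 3 SD, set per screening campaign, cut at about 17% in these data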
CaV13 FRET inh: Disruptors of the CACNA1D IQ motif to Ca2+-dependent inactivation inhibitor domain association, primary screening, Förster resonance energy transfer in intact living …; HEK cells, CFP/YFP FRET ICDI-IQ, plate reader, 10 min; percent FRET-ratio fall versus neutral wells; inhibition, % at 12.3 µM; actives 0.098% (n = 340,000);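 active means mean replicate inhibition of at least 30% and at least 1% of replicates passing that level; inconclusive means only one of the two criteria is met; inactive means neither criterion is met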
IDE cell inh: human IDE inhibitors in live cells, primary screen, fluorescence polarization, HEK cells, FAbetaB substrate. FAbetaB cleavage. actives 0.41% (n = 320,000). AID 434962, 2010. inhibition, % at 5.59 µM;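 active means percent inhibition above the average of all tested compounds plus 3 SD, set per screening campaign, cut at about 16% in these data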;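 further: IDE supplied by intact live HEK cells; FP after avidin binding of uncleaved biotin substrate so inhibition keeps polarization high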
PfM18AAP inh: PfM18AAP inhibitors, malaria aminopeptidase, primary screen, biochemical, QFRET, recombinant enzyme; H-Glu-NHMec fluorogenic cleavage; inhibition, % at 7.35 µM; actives 1.2% (n = 290,000);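 active means inhibition above the campaign mean inhibition over all tested compounds plus 3 SD, cut at about 28% in these data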
PolyA inh: polyadenylation inhibitors in yeast reporter cells, primary screen, luminescence, S. cerevisiae | S. cerevisiae SKY197-pL101 polyadenylation reporter, beta-gal luminescence; efflux-impaired pdr1/pdr3 knockout yeast; score 100 = 6 SD above DMSO | activity score, % at 12 µM | actives 0.02% (n = 300,000) | AID 1875, 2009;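 active means lowest replicate activity score at least 50, where 100 means six control SD above control mean; inconclusive means lowest score under 50 but half or more replicates reach 50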;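 further: yeast exposed to compound for 9 h at 30 °C; higher score means more reporter readthrough which indicates perturbed polyadenylation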
ALR H2O2 inh: inhibitors of human ALR sulfhydryl oxidase, primary screen, biochemical, H2O2 detection, HRP-luminol luminescence, single point | FAD-linked sulfhydryl oxidase ALR (Homo sapiens), P55789 | actives 3.8% (n = 290,000) | purified ALR, DTT oxidation | inhibition, % (concentration not given with the values);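 active means mean replicate inhibition above about 79%, with every replicate also reaching it, limit read from the data; inconclusive means only one of the two criteria met; inactive means mean below limit and not every replicate reaching it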
Target sequence (P55789 whole entry, looked up): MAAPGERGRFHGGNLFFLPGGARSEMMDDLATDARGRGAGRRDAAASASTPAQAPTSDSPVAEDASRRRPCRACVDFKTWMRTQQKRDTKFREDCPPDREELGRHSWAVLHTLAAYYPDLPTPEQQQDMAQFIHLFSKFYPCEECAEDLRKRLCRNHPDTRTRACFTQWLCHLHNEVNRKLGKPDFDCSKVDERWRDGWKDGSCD
Each line names hits and unclear results; the compound was inactive in the other large screens.

O=C(c1ccnc(Cl)c1)N1CCCC(Nc2ccc(F)cc2)C1 (centres undefined)	none
C/C(=N\NC(=O)CCCNc1ccc(C)cc1)c1ccccn1	ALR H2O2 inh 98.4
COc1ccc(C2CC(=O)C(c3cccc(C)c3)=CN2Cc2ccccc2)cc1 (centres undefined)	none (no result: IDE act, IDE cell inh, PfM18AAP inh, PolyA inh, ALR H2O2 inh)
Cn1ccnc1SCc1cn2cc(Br)ccc2n1	ALR H2O2 inh 98.6 (no result: CaV13 FRET inh)
CC(=O)c1ccccc1OC(=O)COc1ccc(Cl)cc1C	ALR H2O2 inh 96 (no result: IDE act)
COc1ccc(NC(=O)CSc2nc(N)c(C#N)cc2C#N)cc1	none
CCn1c(-c2ccccc2)c[nH]c1=S	ALR H2O2 inh 99 (no result: CaV13 FRET inh)
CC(=O)Nc1cccc(NC(=O)CSc2nc(=O)n(CCN3CCOCC3)c3c2CCCC3)c1	ALR H2O2 inh 99 (no result: PfM18AAP inh)
COc1ccc(CNC(=O)Nc2nc(C(N)CCc3ccccc3)cs2)cc1 (centres undefined)	none (no result: IDE act, IDE cell inh, PfM18AAP inh, PolyA inh, ALR H2O2 inh)
COc1ccc(Cc2c(O)nc(SCC(C)C)[nH]c2=O)cc1	none
COc1ccccc1NC(=O)CSc1nc(O)c(Cc2ccccc2)c(=O)[nH]1	ALR H2O2 inh 87.6
O=C(NCC(c1ccco1)N1CCCCC1)C(c1ccccc1)c1ccccc1 (centres undefined)	ALR H2O2 inh 94
CCN1C(=O)c2cccc3c(S(=O)(=O)Nc4ccc(O)c(C(=O)O)c4)ccc1c23	ALR H2O2 inh 98
CCOc1ccc(S(=O)(=O)Nc2nc3ccccc3nc2Cl)cc1	ALR H2O2 inh 88
CCC(C)NC(=O)c1nc2c(nnn2Cc2ccccc2Cl)c(=O)[nH]1 (centres undefined)	ALR H2O2 inh 88
O=C(Cn1ncn2c(cc3ccccc32)c1=O)NCCCc1ccccc1	none (no result: CaV13 FRET inh)
Cc1ccc(N/N=C(\C#N)C(=N)N2CCCCC2)cc1	ALR H2O2 inh 99
Cc1nc(-c2ccccc2)sc1-c1n[nH]c(=S)n1C	ALR H2O2 inh 92
COc1ccc(NC(=O)CCC(=O)c2ccc(F)cc2)cc1	none (no result: IDE cell inh, PfM18AAP inh, PolyA inh, ALR H2O2 inh)
COc1cccc(C(NC(=O)c2ccccc2F)NC(=O)c2ccccc2F)c1	none
CC(OC(=O)c1c2c(nc3ccccc13)/C(=C\c1ccc3c(c1)OCO3)CCC2)C(=O)Nc1ccc(S(N)(=O)=O)cc1 (centres undefined)	IDE act 26 (no result: CaV13 FRET inh, IDE cell inh, PolyA inh, ALR H2O2 inh)
Cc1c(Cl)c(-c2n[nH]c(=S)n2-c2ccccc2)nn1C	ALR H2O2 inh 92
CN(C)c1ccc(NC(=O)C[n+]2ccccc2)cc1	ALR H2O2 inh 99
CCC(C)Sc1nnc(Cc2cc(=O)[nH]c(=O)[nH]2)n1-c1ccc(F)cc1 (centres undefined)	ALR H2O2 inh 97.8
COc1ccccc1C(c1nnnn1CCc1ccccc1)N1CCN(c2ccccc2)CC1 (centres undefined)	none (no result: CaV13 FRET inh)
Cn1c(=O)c2[nH]c(N=Nc3ccc(N)cc3N)nc2n(C)c1=O	ALR H2O2 inh 86
CCc1ccc(NC(=O)C2CCC(CNC(=O)[C@@H]3Cc4ccccc4CN3)CC2)cc1 (some centres undefined)	none
O=c1c(-c2n[nH]c(=S)n2-c2ccccc2)cccn1Cc1cccc(Cl)c1	ALR H2O2 inh 93.0 (no result: CaV13 FRET inh)
CCN(CC)c1ccc2c(C)c(-c3ccc(N)cc3)c(=O)oc2c1	ALR H2O2 inh 87 (no result: CaV13 FRET inh)
CCCCC(=O)Nc1nnc(S(=O)(=O)N2CCCCCC2)s1	none
O=C(c1cccs1)N1CCN(c2ccc(Cl)cc2)CC1	ALR H2O2 inh 96.4
CC(NC(=O)C1CCN(CCOc2ccc(Cl)cc2)CC1)c1cccc2ccccc12 (centres undefined)	none (no result: IDE act, IDE cell inh, PfM18AAP inh, PolyA inh, ALR H2O2 inh)
CCCC(=O)NC(=S)Nc1cccc2c(O)cccc12	ALR H2O2 inh 90.9
CNc1cnc(-c2ccc(C(=O)N3CCOCC3)cc2)cn1	none (no result: IDE act, IDE cell inh, PfM18AAP inh, PolyA inh, ALR H2O2 inh)
O=C(NNC(=O)c1ccc(Cl)nc1)c1ccncc1	none (no result: PfM18AAP inh, PolyA inh, ALR H2O2 inh)
Cc1[nH]n(-c2cccc([N+](=O)[O-])c2)c(=O)c1-c1ccccc1	ALR H2O2 inh 88.8
O=c1c(/C=N/OCc2ccc(Cl)cc2Cl)c[nH]n1-c1cccc(Cl)n1	ALR H2O2 inh 98
O=C(O)c1ccc(N/N=C/c2ccc(C(F)(F)F)cc2)cc1	none (no result: ALR H2O2 inh)
COc1cccc(C(C)(O)c2nc(-c3ccc4c(c3)OCO4)cs2)c1 (centres undefined)	none (no result: IDE act, IDE cell inh, PfM18AAP inh, PolyA inh, ALR H2O2 inh)
COc1ccc(NC(=O)CSc2nnc(-c3ccccc3C)n2N)cc1	ALR H2O2 inh 99
COc1cc(NC(=O)CSc2nc(=O)n(CCCN3CCOCC3)c3c2CCC3)cc(OC)c1	ALR H2O2 inh 99.3 (no result: PfM18AAP inh)
COc1ccc(N2CC(C(=O)Nc3ccncc3)CC2=O)cc1 (centres undefined)	none
Cc1oc2c(CN3CCCC3)c(O)ccc2c(=O)c1-c1ccc(Br)cc1	none
CCC(/C=C1\Oc2ccc(OC)cc2N1C)=C\c1sc2ccccc2[n+]1CCCS(=O)(=O)[O-]	none (no result: IDE cell inh, PfM18AAP inh, PolyA inh, ALR H2O2 inh)
Nc1[nH]c(C(=O)c2ccccc2)c(-c2ccccc2[N+](=O)[O-])c1C(=O)NCCc1c[nH]c2ccccc12	none (no result: IDE act, IDE cell inh, PfM18AAP inh, PolyA inh, ALR H2O2 inh)
CCc1ccc(N(C(=O)C(F)(F)F)C(C(=O)NC2CCCCC2)c2ccncc2)cc1 (centres undefined)	none
O=C(COC(=O)C12CC3CC(CC(C3)C1)C2)Nc1ccccc1F	none
Cc1cc(O)c(/C=N/OCc2ccc(Cl)cc2Cl)c(=O)o1	none
COc1c(C(=O)Nc2ccc3[nH]c(=O)[nH]c3c2)cc2ccccc2c1Br	IDE act 20
O=C(c1ccc2ccccc2n1)N1CCN(c2ccccc2O)CC1	ALR H2O2 inh 97.9
CCOC(=O)c1c(C#N)c(SCC(=O)Nc2ccc(OC)cc2)nc2c1CN(CC)CC2	ALR H2O2 inh 99
O=C(NC(Cc1ccccc1)C(=O)O)/C(=C/c1ccc([N+](=O)[O-])cc1)NC(=O)c1ccccc1 (centres undefined)	ALR H2O2 inh 96
CC1(C)CC(=O)C2=C(C1)OC(N)=C(C#N)[C@@H]2c1ccccc1[N+](=O)[O-]	CaV13 FRET inh 178.8, PfM18AAP inh 29.0
O=C(NC1CC1)c1cc(-c2ccccn2)nc2ccccc12	none (no result: CaV13 FRET inh)
CSc1ccccc1C(=O)N1CCC(n2nccc2NC(=O)C(C)(C)C)CC1	none
CCN(CC)CCCn1c2c(c(SCC(=O)Nc3cc(OC)cc(OC)c3)nc1=O)CCC2	none (no result: PfM18AAP inh)
CCC1CCCCN1S(=O)(=O)c1ccc(C(=O)Nc2nnc(C3=COCCO3)o2)cc1 (centres undefined)	ALR H2O2 inh 95.2
CCOc1ccc(CCNC(=O)Cn2c(=O)oc3ccccc32)cc1OCC	none
COc1ccc(-c2c(C(=O)c3ccccc3)[nH]c(N)c2C(=O)NCCc2c[nH]c3ccccc23)cc1	none (no result: IDE act, IDE cell inh, PfM18AAP inh, PolyA inh, ALR H2O2 inh)
O=C1CC(N2CCN(c3nc4ccccc4s3)CC2)C(=O)N1c1cccc(F)c1 (centres undefined)	none (no result: ALR H2O2 inh)
Oc1ccccc1-c1nc2cnccn2c1Nc1ccc2c(c1)OCCO2	none
CC(C)=CCc1cc2c(=O)c3c(O)c4c(cc3oc2c(O)c1O)OC(C)C4(C)C (centres undefined)	none (no result: IDE act, CaV13 FRET inh, PfM18AAP inh)
